19 compounds from PubChem BioAssay (NCATS) can be followed below.

Results filed as inconclusive are left out. A number with no mark means an inactive call. The source made the active and inactive calls. The call rests on the fitted dose curve; in most records, active means well fitted cell-killing curve with a large enough effect; inconclusive means small, poorly fitted or top-dose-only effect, or effect the other way; inactive means no such curve, though single readings can be large or run the other way.

A short description of assay [1]: Quantitative High-Throughput drug screen in 47 multiple myeloma cell lines against the NCATS MIPE library collection: SKMM1_PLB cell viability assay (AID 1919863). Further: nearly all actives have a fitted effect of over 35% in size. The note with it: SKMM1 myeloma viability, CellTiter-Glo ATP, 48 h; viability: hits give low values. In a few lines:
(§1)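 MIPE 4.0 approved/investigational drugs; 500 cells/well; 48 h 37 °C humidified 5% CO2; CTG luminescence readout; DMSO = 100%, media = 0% viability.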
For orientation: Cellular ATP, detected with luciferase, serves as a proxy for viable cell number.

The nature of assay [2]: Quantitative High-Throughput drug screen in 47 multiple myeloma cell lines against the NCATS MIPE library collection: U266_ATCC cell viability assay (AID 1919864). Further: nearly all actives have a fitted effect of over 35% in size. In short, it runs like this: as §1
Assay [3] can be described thus: Quantitative High-Throughput drug screen in 47 multiple myeloma cell lines against the NCATS MIPE library collection: VP6_DJ cell viability assay (AID 1919867). Further: nearly all actives have a fitted effect of over 40% in size. In a few lines: as §1
Assay [4] can be described thus: Quantitative High-Throughput drug screen in 47 multiple myeloma cell lines against the NCATS MIPE library collection: UTMC2_PLB cell viability assay (AID 1919868). Further: nearly all actives have a fitted effect of over 55% in size. The note with it: CellTiter-Glo ATP luminescence, 48 h; viability (% of DMSO control): at 45.8 µM (top of the series). In short, it runs like this: as §1
Assay [5] in a line: Quantitative High-Throughput drug screen in 47 multiple myeloma cell lines against the NCATS MIPE library collection: PE2_PLB cell viability assay (AID 1919869). Further: nearly all actives have a fitted effect of over 35% in size. In a few lines:
as §1

Assay [6] is described as follows: Quantitative High-Throughput drug screen in 47 multiple myeloma cell lines against the NCATS MIPE library collection: RPMI8226_ATCC cell viability assay (AID 1919871). Further: nearly all actives have a fitted effect of over 30% in size. In a few lines:
as §1

The nature of assay [7]: Quantitative High-Throughput drug screen in 47 multiple myeloma cell lines against the NCATS MIPE library collection: KMS11_JCRBsus cell viability assay (AID 1919873). Further: nearly all actives have a fitted effect of over 50% in size. In a few lines: as §1
The nature of assay [8]: Quantitative High-Throughput drug screen in 47 multiple myeloma cell lines against the NCATS MIPE library collection: KMS28BM_JCRB cell viability assay (AID 1919874). Further: nearly all actives have a fitted effect of over 35% in size. In short, it runs like this: as §1
Assay [9] can be described thus: Quantitative High-Throughput drug screen in 47 multiple myeloma cell lines against the NCATS MIPE library collection: XG1_PLB cell viability assay (AID 1919866). Further: nearly all actives have a fitted effect of over 35% in size. In a few lines: as §1
Assay [10] in a line: Quantitative High-Throughput drug screen in 47 multiple myeloma cell lines against the NCATS MIPE library collection: OPM2_DSMZ cell viability assay (AID 1919872). Further: nearly all actives have a fitted effect of over 30% in size. In a few lines:
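We plated 500 myeloma cells per well, pinned in MIPE 4.0 compounds, and incubated for 48 hours at 37C. ATP was then quantified with CellTiter-Glo, with DMSO and media-only wells defining 100% and 0%.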

The nature of assay [11]: Quantitative High-Throughput drug screen in 47 multiple myeloma cell lines against the NCATS MIPE library collection: XG6_PLB cell viability assay (AID 1919865). Further: nearly all actives have a fitted effect of over 40% in size. In a few lines: as §1
Assay [12] in a line: Quantitative High-Throughput drug screen in 47 multiple myeloma cell lines against the NCATS MIPE library collection: PCM6_Riken cell viability assay (AID 1919870). Further: nearly all actives have a fitted effect of over 30% in size. In short, it runs like this: as §1
Potency means the concentration at half of the fitted maximal effect.

For the compound `CCC(=O)O[C@]1(C(=O)CO)CC[C@H]2[C@@H]3CCC4=CC(=O)CC[C@]4(C)[C@@H]3CC[C@@]21C`, the viability in assay [1] was 108%. Besides, the Potency result in assay [2], in assay [4], in [5], in [6] and in assay [8] was “inactive” throughout. Further, the Potency was 10.5 µM (active) in assay [3] and 0.209 µM (active) in assay [7].
Take `N#C[C@H]1C[C@H]2C[C@@H]2N1C(=O)[C@@H](N)C12CC3CC(CC(O)(C3)C1)C2`: the viability in assay [1] was 119%. The Potency entry in assay [2], in assay [9], in [6] and in [10] was “inactive” throughout. The Potency in assay [5] is 0.0026 µM (active).
Consider `CCCCCNC(=O)N1CCC(CN(Cc2ccc(Cl)cc2)Cc2ccc([N+](=O)[O-])s2)C1` (centres undefined), for which the Potency in assay [1] was 18.7 µM (active); in assay [2], 16.6 µM (active); in assay [5], 23.5 µM (active); in assay [6], 26.4 µM (active); in [8], 18.7 µM (active).
As to `CCOC(=O)C1=C(N)Oc2ccc(Br)cc2C1C(C#N)C(=O)OCC` (centres undefined), the Potency in assay [1] was 20.9 µM (active); in [11], 18.7 µM (active); in assay [9], 16.6 µM (active); in assay [3], 16.6 µM (active); in assay [4] it was 18.7 µM (active); in assay [5], 20.9 µM (active). Further, the Potency is 16.6 µM (active) in [12], 26.4 µM (active) in [6], 23.5 µM (active) in assay [7] and 20.9 µM (active) in assay [8].
Consider `N#CC(=C(N)Sc1ccccc1N)C(C#N)=C(N)Sc1ccccc1N`, for which the Potency in [1] is 1.32 µM (active); in assay [2], 5.26 µM (active); in assay [11] it was 14.8 µM (active); in assay [4], 8.33 µM (active); in assay [5] it was 18.7 µM (active); in assay [6], 10.5 µM (active). In addition, in assay [7], the Potency was 8.33 µM (active). Moreover, the Potency result in [10] is “inactive”.
For `CCNc1cc(NC2CCC(O)CC2)nc(Nc2ccc3c(ccn3Cc3ccccc3)c2)n1` (centres undefined), the Potency is 18.7 µM (active) in assay [1]; 20.9 µM (active) in assay [11]; 23.5 µM (active) in assay [9]; 23.5 µM (active) in assay [3]; 37.2 µM (active) in assay [4]; 23.5 µM (active) in assay [5]. Besides, the Potency in [12] and in assay [7] was 20.9 µM (active) each time.
Turning to `CC1(C)CCC2=C(O1)c1ccccc1C(=O)C2=O`, the Potency in assay [1] is 20.9 µM (active); in assay [2] it was 20.9 µM (active); in assay [4], 20.9 µM (active); in assay [5], 20.9 µM (active); in assay [12] it was 20.9 µM (active); in [10], 16.6 µM (active). Also, in assay [7], the Potency is 26.4 µM (active).
On to `C[C@H]1[C@H](NC(=O)C(=NOC(C)(C)C(=O)O)c2csc(N)n2)C(=O)N1S(=O)(=O)O`, for which the viability in [1] was 114%. In assay [2], the Potency is 14.8 µM (active). Further, the Potency result in [4], in assay [5], in assay [12], in assay [6], in [10] and in assay [7] was “inactive” throughout. In addition, the Potency entry in [8] is “inactive”.
On to `NC(=O)[C@@H](CCC(F)(F)F)N(Cc1ccc(-c2ncon2)cc1F)S(=O)(=O)c1ccc(Cl)cc1`, for which the Potency was 0.187 µM (active) in [1], 10.5 µM (active) in assay [2] and 20.9 µM (active) in assay [8]. Also, in assay [10], the Potency entry is “inactive”.
In the case of `O=c1cc(CN2CCOCC2)occ1OCCCCCSc1ccnc2cc(C(F)(F)F)ccc12`, in [1], the viability is 111%. The Potency in assay [11] is 3.32 µM (active); in assay [9], 11.8 µM (active); in [3] it was 7.43 µM (active); in assay [4] it was 9.35 µM (active); in assay [5], 7.43 µM (active); in assay [12], 9.35 µM (active). In addition, the Potency in [10] was 11.8 µM (active); in assay [7], 23.5 µM (active). Moreover, the Potency entry in assay [6] is “inactive”.
As for `CO[C@H]1C=CO[C@@]2(C)Oc3c(C)c(O)c4c(O)c(c5c(c4c3C2=O)NC2(CCN(CC(C)C)CC2)N=5)=NC(=O)C(C)=CC=C[C@H](C)[C@H](O)[C@@H](C)[C@@H](O)[C@@H](C)[C@H](OC(C)=O)[C@H]1C`, the viability in [1] was 99.2%. Also, the Potency entry in assay [2], in assay [4], in [5], in assay [10], in assay [7] and in [8] was “inactive” each time. Besides, the Potency in assay [9] is 20.9 µM (active); in assay [6], 16.6 µM (active).
As for `c1ccc2c(-c3cnn4cc(-c5ccc(N6CCNCC6)cc5)cnc34)ccnc2c1`, the results for the Potency in assay [1], in assay [2] and in assay [12] were 9.35 µM (active), 8.33 µM (active) and 0.935 µM (active), respectively.
Take `Oc1ccc(C2=Cc3ccc(O)cc3OC2)cc1`: the Potency in assay [1] was 11.8 µM (active); in [2], 5.9 µM (active); in assay [11], 1.32 µM (active); in assay [5], 9.35 µM (active); in assay [6], 5.9 µM (active).
On to `Clc1cc(Cl)cc(CNc2ncncc2-c2ccc3c(c2)OCO3)c1`, for which the Potency in assay [1] was 16.6 µM (active); in assay [5], 20.9 µM (active); in [7] it was 16.6 µM (active). Also, the Potency entry in assay [2] was “inactive”.
Take `CCC(=O)NC[C@H](Cc1ccc(OCCc2nc(-c3ccccc3)oc2C)cc1)NC(C)=CC(=O)c1ccc(C(F)(F)F)cc1`: the Potency is 18.7 µM (active) in assay [1], 16.6 µM (active) in assay [11], 11.8 µM (active) in assay [5] and 23.5 µM (active) in assay [6]. In addition, the Potency result in [2], in [12] and in assay [8] was “inactive” in each case.
`O=C(CCc1ccc(O)cc1)c1c(O)cc(O)cc1O[C@@H]1O[C@H](CO)[C@H](O)[C@H](O)[C@H]1O`: in assay [1], the viability was 101%. Besides, the Potency result in [2], in assay [9], in assay [5] and in assay [6] was “inactive” each time. In [10], the Potency was 9.35 µM (active).
Take `CO[C@H]1C=CC=C(C)C(=O)NC2=CC(=O)C(NCCN(C)C)=C(C[C@@H](C)C[C@H](OC)[C@@H](O)[C@@H](C)C=C(C)[C@@H]1OC(N)=O)C2=O`: the Potency in assay [1] is 0.372 µM (active); in assay [2], 0.0662 µM (active); in assay [11] it was 0.105 µM (active); in assay [4], 0.0662 µM (active); in assay [5], 0.0935 µM (active); in assay [12], 0.105 µM (active). Also, the Potency was 0.0469 µM (active) in assay [6], 0.0743 µM (active) in assay [10], 0.0093 µM (active) in assay [7] and 0.166 µM (active) in assay [8].
As to `COc1ccc2c3c1OC1C[C@@H](O)C=C[C@@]31CCN(C)C2` (some centres undefined), the viability in [1] is 103%. Besides, the Potency in assay [2] was 4.18 µM (active). Further, the Potency entry in [6], in assay [10] and in assay [7] was “inactive” each time.
In the case of `CCOC(=O)O[C@]1(C(=O)OCCl)CC[C@@H]2[C@H]3CCC4=CC(=O)C=C[C@]4(C)[C@@H]3[C@@H](O)C[C@@]21C`, the viability in assay [1] is 124%. For the same compound, the Potency result in [11], in [9], in assay [5], in [12], in assay [10] and in [8] was “inactive” in each case. Besides, the Potency in [3] was 20.9 µM (active); in [6] it was 0.118 µM (active); in assay [7], 0.264 µM (active).

What is called viability is a read-out of living cells in per cent, often relative to untreated cells.
